For experiment [1], the target named is Glucocorticoid receptor (Homo sapiens) (UniProt P04150). Description: qHTS assay for small molecule agonists of glucocorticoid receptor signaling (AID 588532; active = well fitted curve in the direction sought with a large enough effect in the signal ratio, with a control signal flat; the % refers to the signal ratio;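 also: 100% = dexamethasone at 0.1 µM and 0% = DMSO only wells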). The conditions noted are these: HeLa MMTV-bla, beta-lactamase ratio, agonist, 18 h; activation: stronger effect = higher value, percent of dexamethasone control, DMSO zero. A digest of the protocol:
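Cells were plated and rested 3-5 h at 37 C, compounds were added in titration and incubated 18 h, then CCF4 substrate was loaded for 2 h at RT before reading blue/green fluorescence. EC50 came from Hill-equation fitting.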
(Quantitative high-throughput screening tests each substance at several concentrations.)

The target is the same in experiment [2]. The experiment is described as follows: qHTS assay for small molecule antagonists of glucocorticoid receptor signaling (AID 588533; active = well fitted inhibition curve with a large enough effect in the signal ratio, with a control signal flat, not every such curve was filed as active; the % refers to the signal ratio; also: % is scaled to controls: 0 for no effect and ±100 for the full control effect). The method, boiled down: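 Antagonist-mode qHTS: compound titrations added to GRE-bla HeLa cells, then dexamethasone 2 nM final; 18 h, 37 C. CCF4 FRET fluorescence normalized to dexamethasone and DMSO; IC50 from Hill fit.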

In experiment [3] the target is Peroxisome proliferator-activated receptor delta (Homo sapiens) (UniProt Q03181). Description: qHTS assay for small molecule agonists of peroxisome proliferator-activated receptor delta signaling (AID 588534).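 Also: 0% = DMSO basal wells and 100% = positive control agonist at 10 µM.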 The method, boiled down: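 Titration series tested in agonist mode on beta-lactamase reporter cells; 18 hrs at 37 C after a 5 hr pre-incubation. Readout: CCF4 fluorescence, 2 hrs RT. Hill equation gives EC50 and maximal response.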
Chain of Peroxisome proliferator-activated receptor delta (Homo sapiens) (Q03181 whole entry, looked up): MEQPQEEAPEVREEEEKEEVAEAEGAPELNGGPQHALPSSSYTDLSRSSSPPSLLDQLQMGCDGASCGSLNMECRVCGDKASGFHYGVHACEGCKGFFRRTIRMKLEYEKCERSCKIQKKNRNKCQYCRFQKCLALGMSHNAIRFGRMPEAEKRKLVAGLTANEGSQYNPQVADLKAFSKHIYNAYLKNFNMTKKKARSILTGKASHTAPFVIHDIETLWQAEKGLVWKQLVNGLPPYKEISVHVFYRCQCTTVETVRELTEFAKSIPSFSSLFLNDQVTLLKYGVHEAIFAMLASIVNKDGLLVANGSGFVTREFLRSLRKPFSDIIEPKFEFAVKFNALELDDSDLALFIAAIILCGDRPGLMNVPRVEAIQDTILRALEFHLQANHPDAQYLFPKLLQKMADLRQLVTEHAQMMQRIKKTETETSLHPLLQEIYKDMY

A short description of experiment [4]: qHTS assay for small molecule antagonists of peroxisome proliferator-activated receptor delta signaling (AID 588535; active = well fitted inhibition curve with a large enough effect in the signal ratio, with a control signal flat, not every such curve was filed as active; the % refers to the signal ratio;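 as to max response: cells co-treated with a PPAR-delta agonist as stimulator during compound exposure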). The conditions noted are these: HEK293T PPARd-UAS-bla, beta-lactamase FRET ratio, 18 h; 460 nm channel. A digest of the protocol:
(§1)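 Beta-lactamase reporter read-out (405 nm excitation, 460/530 nm emission) after CCF4 loading for 2 hrs at RT. HEK293T PPAR-delta-UAS-bla cells, 2% charcoal/dextran FBS, compounds for 18 hrs at 37 C. Hill fit gave IC50 and efficacy.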

In experiment [5] the target is Peroxisome proliferator-activated receptor delta (Homo sapiens) (UniProt Q03181). The description is as above. A digest of the protocol: as §1
Experiment [6] deals with Peroxisome proliferator-activated receptor gamma (Homo sapiens) (UniProt P37231). The experiment is described as follows: qHTS assay for small molecule agonists of peroxisome proliferator-activated receptor gamma signaling (AID 588536; active = well fitted curve in the direction sought with a large enough effect in the signal ratio, with a control signal flat, not every such curve was filed as active; the % refers to the signal ratio;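 also: 0% = DMSO basal wells and 100% = rosiglitazone at 2 µM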). A digest of the protocol: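 Cells were plated and held 6–6.5 h at 37 C, then compounds were added as a titration series. After a further 16 h, CCF4 dye was loaded for 2 h at room temperature and emission at 460/530 nm recorded.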
Chain of Peroxisome proliferator-activated receptor gamma (Homo sapiens) (P37231 whole entry, looked up): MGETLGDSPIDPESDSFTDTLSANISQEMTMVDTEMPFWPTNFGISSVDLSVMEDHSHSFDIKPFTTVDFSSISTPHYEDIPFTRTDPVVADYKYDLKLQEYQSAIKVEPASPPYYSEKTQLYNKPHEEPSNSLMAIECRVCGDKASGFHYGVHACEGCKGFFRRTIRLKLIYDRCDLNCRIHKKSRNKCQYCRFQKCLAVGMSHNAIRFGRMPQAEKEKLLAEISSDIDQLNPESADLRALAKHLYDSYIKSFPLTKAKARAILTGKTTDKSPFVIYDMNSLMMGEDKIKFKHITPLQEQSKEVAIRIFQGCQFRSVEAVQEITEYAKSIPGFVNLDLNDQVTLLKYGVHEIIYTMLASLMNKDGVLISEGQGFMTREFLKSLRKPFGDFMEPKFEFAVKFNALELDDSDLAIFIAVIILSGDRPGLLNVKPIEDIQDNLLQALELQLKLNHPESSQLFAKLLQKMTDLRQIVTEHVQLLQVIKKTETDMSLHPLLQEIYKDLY

For experiment [7] the target is unchanged. Description: qHTS assay for small molecule antagonists of peroxisome proliferator-activated receptor gamma signaling (AID 588537; active = well fitted inhibition curve with a large enough effect in the signal ratio, with a control signal flat, not every such curve was filed as active; the % refers to the signal ratio;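 also: reporter cells co-stimulated with 50 nM rosiglitazone agonist during compound treatment; % of control where 0% means no effect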). The method, boiled down: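 Read-out: CCF4 fluorescence (ex 405, em 460/530 nm) after 2 h at RT. Cells were HEK293 carrying a UAS-bla reporter and treated 16 h at 37 C with compound plus rosiglitazone (50 nM final). Normalized to rosiglitazone and DMSO.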

Experiment [8] has as its target Vitamin D3 receptor (Homo sapiens) (UniProt P11473). The experiment is described as follows: qHTS assay for small molecule antagonists of vitamin D receptor signaling (AID 588541).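 Also: receptor activated by calcitriol during compound treatment; series mostly up to about 77 µM; % is scaled to controls: 0 for no effect and ±100 for the full control effect.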 A digest of the protocol:
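VDR-UAS-bla HEK293T cells in 2% charcoal-stripped FBS were stimulated with 1-alpha,25-dihydroxyvitamin D3 (3 nM final) plus compound for 16 h at 37 C. The beta-lactamase CCF4 readout was normalized to 50 nM agonist and DMSO, and Hill fits gave IC50.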

Experiment [9] has the same target. Description: qHTS assay for small molecule agonists of vitamin D receptor signaling (AID 588543).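 Also: 0% = DMSO basal and 100% = reference agonist control.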 The method, boiled down: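 Agonist-mode beta-lactamase reporter: HEK293T VDR-UAS-bla cells in charcoal-stripped 2% FBS, compound series 16 h 37 C, CCF4 2 h RT. EC50 from Hill fit, scaled against DMSO and 50 nM calcitriol control.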
Experiment [10] can be described thus: qHTS assay for small molecule agonists of retinoid X receptor alpha signaling (AID 588544).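 As to activation: 0% = DMSO basal wells and 100% = reference agonist.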 To be noted: HEK293T RXRa-UAS-bla, beta-lactamase reporter, 18 h; 530 nm emission.
Experiment [11] has as its target Retinoic acid receptor RXR-alpha (Homo sapiens) (UniProt P19793). The description is as above.
Experiment [12] can be described thus: qHTS assay for small molecule antagonists of retinoid X receptor alpha signaling (AID 588546; active = well fitted inhibition curve with a large enough effect in the signal ratio, with a control signal flat, not every such curve was filed as active; the % refers to the signal ratio;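 also: cells stimulated with 9-cis-retinoic acid as agonist; % is scaled to controls: 0 for no effect and ±100 for the full control effect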). The conditions noted are these: HEK293T RXRa-UAS-bla, beta-lactamase ratio, antagonist mode; measured here: W530 green channel, cytotoxicity proxy. A digest of the protocol:
(§2)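 Beta-lactamase reporter inhibition, read as CCF4 fluorescence ratio (ex 405, em 460/530 nm) after 2 h at RT. HEK293T UAS-bla cells, 2500/well, were stimulated with 9-cis-RA at 500 or 100 nM final alongside test compound for 18 h at 37 C.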

Experiment [13] deals with Retinoic acid receptor RXR-alpha (Homo sapiens) (UniProt P19793). The description is as above. To be noted: HEK293T RXRa-UAS-bla, beta-lactamase ratio, antagonist mode. A digest of the protocol:
as §2

The target in experiment [14] is Thyroid hormone receptor beta (Homo sapiens) (UniProt P10828). The experiment is described as follows: qHTS assay for small molecule antagonists of thyroid hormone receptor beta signaling (AID 588547; active = well fitted inhibition curve with a large enough effect in the signal ratio, with a control signal flat, not every such curve was filed as active; the % refers to the signal ratio;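 also: cells stimulated with 0.4 nM T3 agonist during compound exposure; series mostly up to about 77 µM; % is scaled to controls: 0 for no effect and ±100 for the full control effect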). The conditions noted are these: TR-UAS-bla HEK293, beta-lactamase ratio, antagonist mode, 18 h. A digest of the protocol: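 TR-UAS-bla GripTite HEK293 cells in 2% charcoal/dextran FBS medium; compounds 0.59 nM to 92 uM with T3 at 0.4nM final, 18 h at 37 C. Beta-lactamase read by CCF4 fluorescence (460/530 nm); Hill fits gave IC50 and efficacy.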
Chain of Thyroid hormone receptor beta (Homo sapiens) (P10828 whole entry, looked up): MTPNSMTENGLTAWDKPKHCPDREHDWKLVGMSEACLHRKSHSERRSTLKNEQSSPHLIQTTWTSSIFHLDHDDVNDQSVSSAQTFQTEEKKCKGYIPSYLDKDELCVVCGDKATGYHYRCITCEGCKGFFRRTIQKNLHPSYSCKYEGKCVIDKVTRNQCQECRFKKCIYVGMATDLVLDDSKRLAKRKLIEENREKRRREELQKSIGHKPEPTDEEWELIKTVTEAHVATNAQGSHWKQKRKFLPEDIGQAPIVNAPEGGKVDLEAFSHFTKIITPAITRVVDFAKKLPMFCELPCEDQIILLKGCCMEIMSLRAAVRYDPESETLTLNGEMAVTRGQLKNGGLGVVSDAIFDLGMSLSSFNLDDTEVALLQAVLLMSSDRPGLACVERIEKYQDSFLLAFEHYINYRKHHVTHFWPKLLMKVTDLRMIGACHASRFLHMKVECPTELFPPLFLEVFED

A short description of experiment [15]: qHTS assay for small molecule activators of the p53 signaling pathway (AID 651743; active = well fitted activation curve with a large enough effect in the signal ratio, not every such curve was filed as active; the % refers to the signal ratio; also: series mostly up to about 92 µM; % of control where 0% means no effect). To be noted: HCT-116 p53RE-bla, beta-lactamase FRET ratio, 16 h; activation: stronger effect = higher value. The method, boiled down:
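Reporter: beta-lactamase driven by p53 response elements, stably integrated in HCT-116 cells. Cells seeded at 4,000/well, 5 h preincubation, compound (DMSO) 16 h at 37 C; B/G FRET substrate 2 h RT; fluorescence intensity read.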

A short description of experiment [16]: qHTS assay for environmental chemicals that activate the Aryl hydrocarbon Receptor (AhR) signaling pathway (AID 651777; active = well fitted curve in the direction sought with a large enough effect; an effect the other way counts as inactive or inconclusive; also: % of control where 0% means no effect; nearly all actives have a fitted effect of over 15% in size). To be noted: 1A2-DRE human hepatoma cells, luciferase, 24 h; activation: stronger effect = higher value. The method, boiled down:
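Reporter gene assay: hepatoma cells with DRE/CYP1A2-luciferase, 24 hr compound incubation at 37 C, 5% CO2, luminescence after One-Glo (30 min, RT).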

Experiment [17] is described as follows: qHTS assay for small molecule agonists of the antioxidant response element (ARE) signaling pathway measured by Nrf2-dependant transcriptional activity (AID 720636; active = well fitted curve in the direction sought with a large enough effect in the repeat runs; an effect the other way counts as inactive or inconclusive;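 also: HepG2 cells with an ARE-driven luciferase reporter; % of control where 0% means no effect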). A digest of the protocol: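 Nrf2-dependent transcription is measured in ARE-luc HepG2 cells: compound is applied for 16 hr at 37 C after a 6 hr attachment period, and luciferase activity is quantified by luminescence using ONE-Glo.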

Experiment [18] is described as follows: qHTS assay for small molecule agonists of the antioxidant response element (ARE) signaling pathway measured by Nrf2-dependant transcriptional activity - cell viability counter screen (AID 720653; active = well fitted curve in the direction sought with a large enough effect in the repeat runs; an effect the other way counts as inactive or inconclusive; also: % is scaled to controls: 0 for no effect and ±100 for the full control effect). The conditions noted are these: ARE-bla HepG2 viability, CellTiter-Glo ATP luminescence, 16 h; max response: stronger effect = lower value. The method, boiled down:
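ARE-bla HepG2 cells treated with compounds for 16 h at 37C; this counter screen measures viability as intracellular ATP by CellTiter-Glo luminescence after 30 min at room temperature.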

Experiment [19] in a line: qHTS assay for cell viability of HEK293 cells (AID 743288; active = well fitted curve in the direction sought with a large enough effect; an effect the other way counts as inactive or inconclusive; also: % is scaled to controls: 0 for no effect and ±100 for the full control effect; nearly all actives have a fitted effect of over 50% in size). The conditions noted are these: ATP luminescence (CellTiter-Glo), 18 h; max response: stronger effect = lower value. A digest of the protocol:
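Readout is luciferase-coupled ATP content (CellTiter-Glo luminescence, 30 min room temperature) as a measure of metabolically competent cells. Parental HEK293 cells were plated 5 h or more before compound addition, then treated 18 h at 37 C.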

Experiment [20] in a line: qHTS assay for cell viability of the p53RE-bla HCT-116 cell line (AID 743292; active = well fitted curve in the direction sought with a large enough effect; an effect the other way counts as inactive or inconclusive; also: % is scaled to controls: 0 for no effect and ±100 for the full control effect; nearly all actives have a fitted effect of over 55% in size). The method, boiled down: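 ATP-based luminescence, 16 h compound exposure at 37 C, p53RE-bla HCT-116 cells at 4,000/well.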
The target of experiment [21] is Nuclear receptor subfamily 1 group I member 2 (Rattus norvegicus) (UniProt Q9R1A7). The experiment is described as follows: qHTS assay for small molecule activators of the rat pregnane X receptor (rPXR) signaling pathway (AID 651751; call rule not given here; also: 0% is about no effect). The conditions noted are these: rPXR reporter cells, luciferase (One-Glo), 24 h.
Chain of Nuclear receptor subfamily 1 group I member 2 (Rattus norvegicus) (Q9R1A7 whole entry, looked up): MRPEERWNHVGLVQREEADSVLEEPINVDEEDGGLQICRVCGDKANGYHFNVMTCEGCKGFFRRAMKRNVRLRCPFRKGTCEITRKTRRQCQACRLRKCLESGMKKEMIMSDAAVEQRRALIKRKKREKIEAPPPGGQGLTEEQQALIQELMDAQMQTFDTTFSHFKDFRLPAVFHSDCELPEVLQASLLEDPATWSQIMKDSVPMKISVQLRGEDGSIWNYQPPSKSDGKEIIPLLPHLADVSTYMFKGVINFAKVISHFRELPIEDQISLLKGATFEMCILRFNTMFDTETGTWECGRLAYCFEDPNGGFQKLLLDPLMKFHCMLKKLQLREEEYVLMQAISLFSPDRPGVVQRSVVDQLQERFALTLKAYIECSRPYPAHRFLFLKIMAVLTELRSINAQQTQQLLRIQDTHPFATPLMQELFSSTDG
The nature of experiment [22]: qHTS assay for small molecule activators of the human pregnane X receptor (PXR) signaling pathway (AID 720659; call rule not given here; also: 0% is about no effect).
In experiment [23] the target is Cytochrome P450 3A4 (Homo sapiens) (UniProt P08684). Description: qHTS Assay for Inhibitors and Substrates of Cytochrome P450 3A4 (AID 884; active = well fitted curve in the direction sought with a large enough effect; an effect the other way counts as inactive or inconclusive; also: potency is read from the fitted curve at half-maximal effect; nearly all actives have a fitted effect of over 50% in size). The method, boiled down:
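Luminescent readout of luciferin produced by CYP3A4 (20 nM) dealkylation of Luciferin-PPXE, 25 uM (its KM). NADPH-driven reaction ran 60 min at RT after 10 min compound preincubation; data scaled to 57 uM ketoconazole as 100% inhibition.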

The target is the same in experiment [24]. Description: qHTS Assay for Activators of Cytochrome P450 3A4 (AID 885; active = well fitted curve in the direction sought with a large enough effect; an effect the other way counts as inactive or inconclusive; also: nearly all actives have a fitted effect of over 65% in size). A digest of the protocol:
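Human CYP3A4 dealkylates Luciferin-PPXE to luciferin, which luciferase detection converts to light. Substrate was at its KM (25uM), buffer 200mM KPO4, reaction 60 min at RT.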

The target of experiment [25] is Bile acid receptor (Homo sapiens) (UniProt Q96RI1). Description: qHTS assay for small molecule agonists of farnesoid X receptor signaling (AID 588527).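 Also: series mostly up to about 77 µM; 0% = vehicle basal and 100% = reference agonist.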 The conditions noted are these: HEK293T FXR-UAS-bla, beta-lactamase ratio, 16 h; activation: stronger effect = higher value. The method, boiled down: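 FXR-UAS-bla HEK293T cells (10% dialyzed FBS) preincubated 5-7 h at 37 C, then compounds at up to 92 uM for 16 h at 37 C. CCF4 beta-lactamase read-out after 2 h RT. Normalized to chenodeoxycholic acid (100 uM) and DMSO; Hill fit gave EC50 and efficacy.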
Chain of Bile acid receptor (Homo sapiens) (Q96RI1 whole entry, looked up): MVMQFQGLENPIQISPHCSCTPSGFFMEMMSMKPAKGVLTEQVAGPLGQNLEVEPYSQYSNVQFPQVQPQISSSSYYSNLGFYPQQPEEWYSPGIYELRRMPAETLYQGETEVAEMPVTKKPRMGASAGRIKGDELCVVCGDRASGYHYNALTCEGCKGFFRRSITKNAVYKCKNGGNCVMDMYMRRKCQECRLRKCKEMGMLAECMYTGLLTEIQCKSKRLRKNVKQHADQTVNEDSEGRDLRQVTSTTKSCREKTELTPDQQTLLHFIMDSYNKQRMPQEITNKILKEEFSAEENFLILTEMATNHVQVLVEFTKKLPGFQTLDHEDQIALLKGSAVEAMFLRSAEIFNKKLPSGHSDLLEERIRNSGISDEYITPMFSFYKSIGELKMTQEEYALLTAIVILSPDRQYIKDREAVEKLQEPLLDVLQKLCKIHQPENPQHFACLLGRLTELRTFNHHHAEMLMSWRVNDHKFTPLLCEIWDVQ

Where “and” joins values, the source holds several entries; their conditions need not be identical. Equal entries are not always repeated. Results filed as inconclusive are left out. Calls of active or inactive are those of the source. Unless noted, calls follow the shape of the full dose curve.

Chain of Vitamin D3 receptor (Homo sapiens) (P11473 whole entry, looked up): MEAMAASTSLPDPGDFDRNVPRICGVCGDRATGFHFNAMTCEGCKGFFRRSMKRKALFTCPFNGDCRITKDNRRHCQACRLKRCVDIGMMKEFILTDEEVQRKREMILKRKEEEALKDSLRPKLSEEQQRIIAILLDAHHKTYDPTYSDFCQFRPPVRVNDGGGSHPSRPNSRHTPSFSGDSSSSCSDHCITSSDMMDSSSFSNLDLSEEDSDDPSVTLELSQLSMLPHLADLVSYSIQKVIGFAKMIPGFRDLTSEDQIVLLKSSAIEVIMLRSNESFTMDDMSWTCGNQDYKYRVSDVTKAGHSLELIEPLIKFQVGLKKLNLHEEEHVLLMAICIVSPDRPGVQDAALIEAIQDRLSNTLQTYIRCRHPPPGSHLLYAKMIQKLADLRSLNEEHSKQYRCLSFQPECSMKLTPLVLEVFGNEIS
Chain of Glucocorticoid receptor (Homo sapiens) (P04150 whole entry, looked up): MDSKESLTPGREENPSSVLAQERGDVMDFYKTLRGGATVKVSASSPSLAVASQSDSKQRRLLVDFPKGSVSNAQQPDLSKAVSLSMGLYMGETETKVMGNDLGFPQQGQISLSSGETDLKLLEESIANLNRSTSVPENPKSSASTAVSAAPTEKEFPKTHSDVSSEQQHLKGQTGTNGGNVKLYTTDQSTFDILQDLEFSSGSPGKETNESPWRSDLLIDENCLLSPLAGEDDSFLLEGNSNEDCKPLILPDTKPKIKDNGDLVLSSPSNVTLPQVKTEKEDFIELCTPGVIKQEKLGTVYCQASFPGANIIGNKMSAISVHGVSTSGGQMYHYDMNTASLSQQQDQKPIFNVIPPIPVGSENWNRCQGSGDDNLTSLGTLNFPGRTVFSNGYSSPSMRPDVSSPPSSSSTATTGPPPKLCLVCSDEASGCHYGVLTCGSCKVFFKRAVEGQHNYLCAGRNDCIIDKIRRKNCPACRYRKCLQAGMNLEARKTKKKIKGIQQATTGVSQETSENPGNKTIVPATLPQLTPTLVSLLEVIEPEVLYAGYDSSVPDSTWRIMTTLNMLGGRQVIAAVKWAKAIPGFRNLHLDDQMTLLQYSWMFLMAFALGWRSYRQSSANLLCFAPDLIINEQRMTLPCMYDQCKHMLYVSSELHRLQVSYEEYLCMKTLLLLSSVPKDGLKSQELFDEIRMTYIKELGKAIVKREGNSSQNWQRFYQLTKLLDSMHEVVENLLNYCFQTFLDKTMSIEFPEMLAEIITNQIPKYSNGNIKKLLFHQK
Chain of Cytochrome P450 3A4 (Homo sapiens) (P08684 whole entry, looked up): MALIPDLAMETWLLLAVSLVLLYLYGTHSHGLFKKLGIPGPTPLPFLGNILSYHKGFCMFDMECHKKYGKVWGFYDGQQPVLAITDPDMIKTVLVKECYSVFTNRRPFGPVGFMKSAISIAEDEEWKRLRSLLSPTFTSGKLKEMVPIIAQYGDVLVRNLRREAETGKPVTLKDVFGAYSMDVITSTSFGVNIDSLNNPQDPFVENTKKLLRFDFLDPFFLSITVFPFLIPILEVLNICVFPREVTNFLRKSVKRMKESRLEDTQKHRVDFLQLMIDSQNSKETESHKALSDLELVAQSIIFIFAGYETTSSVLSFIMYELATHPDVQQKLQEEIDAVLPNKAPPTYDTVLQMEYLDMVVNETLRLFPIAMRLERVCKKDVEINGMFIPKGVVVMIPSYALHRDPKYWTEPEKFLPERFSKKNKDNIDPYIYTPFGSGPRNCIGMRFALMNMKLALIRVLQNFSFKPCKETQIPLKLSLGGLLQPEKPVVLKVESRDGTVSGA
Chain of Retinoic acid receptor RXR-alpha (Homo sapiens) (P19793 whole entry, looked up): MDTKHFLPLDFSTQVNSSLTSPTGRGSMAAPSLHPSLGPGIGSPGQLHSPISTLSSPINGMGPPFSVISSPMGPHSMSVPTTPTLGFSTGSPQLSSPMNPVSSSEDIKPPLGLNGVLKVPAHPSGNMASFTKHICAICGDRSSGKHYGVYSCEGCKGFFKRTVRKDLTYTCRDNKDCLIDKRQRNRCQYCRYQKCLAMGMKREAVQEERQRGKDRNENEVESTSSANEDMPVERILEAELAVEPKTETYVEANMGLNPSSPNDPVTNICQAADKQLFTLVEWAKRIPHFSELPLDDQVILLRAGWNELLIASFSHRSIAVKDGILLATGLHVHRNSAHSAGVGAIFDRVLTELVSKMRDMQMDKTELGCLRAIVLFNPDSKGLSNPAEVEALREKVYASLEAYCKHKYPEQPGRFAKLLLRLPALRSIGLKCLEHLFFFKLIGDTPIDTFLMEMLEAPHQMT

As to `Brc1ccc(Oc2ccccc2)cc1`, the activation in experiment [1] is 1.51% (inactive); in [15], 1.17% (inactive); in experiment [16], -0.643% (inactive). The Potency entry in experiment [2], in experiment [5], in experiment [6], in experiment [7], in experiment [8] and in experiment [11] was “inactive” throughout. Further, the Potency entry in [17] and in experiment [20] was “inactive” throughout. Besides, the compound was called inactive in [3], in experiment [9] and in [22]. The max response is 2.82% in experiment [4]; -12.9% in experiment [10]; -7.34% in [12]; 1.13% (inactive) in [13]; -10.2% (inactive) in experiment [18]; -5.38% (inactive) in experiment [19]. The max response in experiment [21] was -2.47% (inactive). Besides, in experiment [14], the activity change % (negative = inhibition) was -9.48% (inactive).
Turning to `CC1(C)CC(N=C=O)CC(C)(CN=C=O)C1` (stereo not given), the Potency in experiment [23] was 25.1 µM (active). In [24], the Potency result is “inactive”. Moreover, in experiment [25], the activation was -0.574% (inactive) and 2.35% (inactive).

The record behind these values is PubChem BioAssay (NCATS).
